Active and inactive are the calls of the source. The calls were made as follows: active = hit-call score of the fitted dose curve at least 0.9, where 1 is the maximum; inactive = score below 0.9.
Columns and labels:
Details in all cases: mRNA level, 48 h; actives raise or lower the signal
[1] = read-out: Insulin-like growth factor-binding protein 1 (IGFBP1), IGFBP1 (gene 3484); experiment: LTEA_HepaRG_IGFBP1: Life Technologies and Expression Analysis (LTEA) Assay for Insulin-like growth factor-binding protein 1 (IGFBP1) using HepaRG (AID 2283508)
Method in brief: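 Differentiated human HepaRG cells in serum-free induction medium were exposed in duplicate for 48 h to eight concentrations, top 100 uM with half-log dilutions, in 0.5% DMSO. Transcript levels came from qRT-PCR normalised to ACTB, GAPDH and POLR2A, fitted bidirectionally against DMSO.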

[2] = read-out: Interleukin 6 (IL6), IL6 (gene 3569); experiment: LTEA_HepaRG_IL6: Life Technologies and Expression Analysis (LTEA) Assay for Interleukin 6 (IL6) using HepaRG (AID 2283509)
Method in brief: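 Changes in IL6 mRNA, up or down relative to 0.5% DMSO controls, were derived from concentration-response curves in human HepaRG cells treated for 48 h at up to 100 uM, with ACTB, GAPDH and POLR2A as normalizers.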

[3] = read-out: Interleukin 6 Receptor (IL6R), IL6R (gene 3570); experiment: LTEA_HepaRG_IL6R: Life Technologies and Expression Analysis (LTEA) Assay for Interleukin 6 Receptor (IL6R) using HepaRG (AID 2283510)
Method in brief: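 In this HepaRG screen, test chemicals act on cells for 48 h at up to 100 uM (eight half-log points, duplicate wells). IL6R expression is quantified by qRT-PCR after normalization to ACTB, GAPDH and POLR2A, with DMSO as baseline.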

[4] = read-out: Potassium channel subfamily K member 1 (KCNK1), KCNK1 (gene 3775); experiment: LTEA_HepaRG_KCNK1: Life Technologies and Expression Analysis (LTEA) Assay for Potassium channel subfamily K member 1 (KCNK1) using HepaRG (AID 2283511)
Method in brief: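 Human HepaRG cultures receive test chemicals for 48 h in 0.5% DMSO, top concentration 100 uM with half-log dilutions. Induction or suppression of KCNK1 mRNA relative to DMSO is derived by bidirectional fitting of qRT-PCR data.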

[5] = read-out: JUN Transcription Factor, JUN (gene 3725); experiment: LTEA_HepaRG_JUN: Life Technologies and Expression Analysis (LTEA) Assay for JUN Transcription Factor using HepaRG (AID 2283513)
Method in brief: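 Gene-expression endpoint: JUN mRNA (qRT-PCR, normalized to three reference genes) in HepaRG cultures treated 48 h with chemicals, duplicate wells, 100 uM maximum with half-log dilutions; bidirectional fitting relative to 0.5% DMSO.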

[6] = read-out: Lipase C (LIPC), LIPC (gene 3990); experiment: LTEA_HepaRG_LIPC: Life Technologies and Expression Analysis (LTEA) Assay for Lipase C (LIPC) using HepaRG (AID 2283514)
Method in brief: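 In this multiplexed gene-expression screen, human HepaRG cultures received test chemicals for 48 h across eight concentrations with 100 uM highest, in duplicate. Values reflect LIPC mRNA induction or suppression versus DMSO vehicle, from normalized qRT-PCR.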

[7] = read-out: Lipoprotein lipase (LPL), LPL (gene 4023); experiment: LTEA_HepaRG_LPL: Life Technologies and Expression Analysis (LTEA) Assay for Lipoprotein lipase (LPL) using HepaRG (AID 2283515)
Method in brief: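 Concentration-response testing used half-log steps from 100 uM in 0.5% DMSO on human HepaRG cells, 48 h, duplicate wells. Phenobarbital 1 mM served as induction control; LPL mRNA was normalized to ACTB, GAPDH, POLR2A.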

[8] = read-out: MicroRNA 122 (MIR122), gene 406906; experiment: LTEA_HepaRG_MIR122: Life Technologies and Expression Analysis (LTEA) Assay for MicroRNA 122 (MIR122) using HepaRG (AID 2283516); also: the transcript read is the microRNA miR-122
Method in brief: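 Changes in transcript abundance, up or down relative to 0.5% DMSO vehicle, were scored after 48 h chemical treatment of HepaRG cells (maximum 100 uM). Quantification used TaqMan qRT-PCR normalized to housekeeping genes.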

[9] = read-out: matrix metalloproteinase-10 (MMP10), MMP10 (gene 4319); experiment: LTEA_HepaRG_MMP10: Life Technologies and Expression Analysis (LTEA) Assay for matrix metalloproteinase-10 (MMP10) using HepaRG (AID 2283517)
Method in brief: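 In differentiated HepaRG cultures kept in 0.5% DMSO, test chemicals act for 48 h over an eight-point range with a top dose of 100 uM. Expression is then quantified by TaqMan RT-PCR against ACTB, GAPDH and POLR2A.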

MYC, MYC (gene 4609) = experiment: LTEA_HepaRG_MYC: Life Technologies and Expression Analysis (LTEA) Assay for MYC using HepaRG (AID 2283518)
Method in brief: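 Differentiated human HepaRG cells, plated 48 h then switched to serum-free induction medium, were exposed in duplicate for 48 h to 8-point half-log series up to 100 uM in 0.5% DMSO. MYC mRNA measured by qRT-PCR, normalized to ACTB/GAPDH/POLR2A.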

[10] = read-out: matrix metalloproteinase-3 (MMP3), MMP3 (gene 4314); experiment: LTEA_HepaRG_MMP3: Life Technologies and Expression Analysis (LTEA) Assay for matrix metalloproteinase-3 (MMP3) using HepaRG (AID 2283519)
Method in brief: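 Human liver HepaRG cultures received chemicals (top concentration 100 uM, 0.5% DMSO) for 48 h in duplicate. MMP3 mRNA induction or loss was then assessed via TaqMan qRT-PCR with housekeeping-gene normalisation.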

[11] = read-out: Paternally Expressed 10 (PEG10), PEG10 (gene 23089); experiment: LTEA_HepaRG_PEG10: Life Technologies and Expression Analysis (LTEA) Assay for Paternally Expressed 10 (PEG10) using HepaRG (AID 2283520);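 as to AC50: PEG10 transcript by qRT-PCR normalised to ACTB GAPDH and POLR2A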
Method in brief: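 After 48 h exposure of differentiated HepaRG cells (0.5% DMSO vehicle, eight concentrations up to 100 uM, duplicates), PEG10 mRNA was measured by TaqMan qRT-PCR. Values were normalised to endogenous control genes and analysed bidirectionally against vehicle.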

[12] = read-out: Protein phosphatase 2A (PPP2R4), PTPA (gene 5524); experiment: LTEA_HepaRG_PPP2R4: Life Technologies and Expression Analysis (LTEA) Assay for Protein phosphatase 2A (PPP2R4) using HepaRG (AID 2283522)
Method in brief: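 Using HepaRG cultures maintained in 0.5% DMSO, chemicals are tested 48 h at up to 100 uM in duplicate. Induction or suppression of PPP2R4 mRNA, measured by qRT-PCR, is fitted bidirectionally against the vehicle baseline.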

[13] = read-out: Phosphatase and tensin (PTEN), PTEN (gene 5728); experiment: LTEA_HepaRG_PTEN: Life Technologies and Expression Analysis (LTEA) Assay for Phosphatase and tensin (PTEN) using HepaRG (AID 2283523)
Method in brief: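 Expression of PTEN is quantified in the human liver line HepaRG following two days of dosing (top concentration 100 uM, half-log dilutions, 0.5% DMSO). Values derive from bidirectional curve fitting relative to DMSO controls.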

[14] = read-out: solute carrier (SLC22A1), SLC22A1 (gene 6580); experiment: LTEA_HepaRG_SLC22A1: Life Technologies and Expression Analysis (LTEA) Assay for solute carrier (SLC22A1) using HepaRG (AID 2283524);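 as to AC50: TaqMan qRT-PCR normalized to ACTB GAPDH and POLR2A housekeeping genes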
Method in brief: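 Transcript induction or suppression of SLC22A1 in human HepaRG cultures is scored after 48 h chemical treatment, with DMSO (0.5%) as baseline for bidirectional fitting. Concentrations span eight half-log points topping at 100 uM.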

[15] = read-out: Pyruvate Dehydrogenase Kinase 4 (PDK4), PDK4 (gene 5166); experiment: LTEA_HepaRG_PDK4: Life Technologies and Expression Analysis (LTEA) Assay for Pyruvate Dehydrogenase Kinase 4 (PDK4) using HepaRG (AID 2283525)
Method in brief: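 Eight-point, half-log concentration series (max 100 uM, 0.5% DMSO) applied to differentiated HepaRG cells for 48 h in duplicate. Endpoint: PDK4 mRNA induction or repression by qRT-PCR against DMSO baseline.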

[16] = read-out: NAD(P)H dehydrogenase [quinone] 1 (NQO1), NQO1 (gene 1728); experiment: LTEA_HepaRG_NQO1: Life Technologies and Expression Analysis (LTEA) Assay for NAD(P)H dehydrogenase [quinone] 1 (NQO1) using HepaRG (AID 2283526)
Method in brief: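 In this assay, gene expression is read by qRT-PCR after 48 h exposure of HepaRG cells to eight concentrations (max 100 uM, half-log) in 0.5% DMSO. Each chemical runs in duplicate, and activity is scored relative to vehicle.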

[17] = read-out: Nuclear factor NF-kappa-B p105 subunit (Homo sapiens) (UniProt P19838); experiment: LTEA_HepaRG_NFKB1: Life Technologies and Expression Analysis (LTEA) Assay for Nuclear Factor Kappa B Subunit 1 (NFKB1) using HepaRG (AID 2283521);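 also: TaqMan qRT-PCR transcript normalised to ACTB GAPDH and POLR2A housekeeping genes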
Method in brief: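 Differentiated human HepaRG cells in serum-free induction medium with 0.5% DMSO were exposed for 48 h to eight half-log concentrations, top 100 uM, in duplicate. NFKB1 mRNA measured by Fluidigm TaqMan qRT-PCR, normalised to ACTB, GAPDH and POLR2A; bidirectional fit versus DMSO.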

Measured: AC50

Chain of Nuclear factor NF-kappa-B p105 subunit (Homo sapiens) (P19838 whole entry, looked up): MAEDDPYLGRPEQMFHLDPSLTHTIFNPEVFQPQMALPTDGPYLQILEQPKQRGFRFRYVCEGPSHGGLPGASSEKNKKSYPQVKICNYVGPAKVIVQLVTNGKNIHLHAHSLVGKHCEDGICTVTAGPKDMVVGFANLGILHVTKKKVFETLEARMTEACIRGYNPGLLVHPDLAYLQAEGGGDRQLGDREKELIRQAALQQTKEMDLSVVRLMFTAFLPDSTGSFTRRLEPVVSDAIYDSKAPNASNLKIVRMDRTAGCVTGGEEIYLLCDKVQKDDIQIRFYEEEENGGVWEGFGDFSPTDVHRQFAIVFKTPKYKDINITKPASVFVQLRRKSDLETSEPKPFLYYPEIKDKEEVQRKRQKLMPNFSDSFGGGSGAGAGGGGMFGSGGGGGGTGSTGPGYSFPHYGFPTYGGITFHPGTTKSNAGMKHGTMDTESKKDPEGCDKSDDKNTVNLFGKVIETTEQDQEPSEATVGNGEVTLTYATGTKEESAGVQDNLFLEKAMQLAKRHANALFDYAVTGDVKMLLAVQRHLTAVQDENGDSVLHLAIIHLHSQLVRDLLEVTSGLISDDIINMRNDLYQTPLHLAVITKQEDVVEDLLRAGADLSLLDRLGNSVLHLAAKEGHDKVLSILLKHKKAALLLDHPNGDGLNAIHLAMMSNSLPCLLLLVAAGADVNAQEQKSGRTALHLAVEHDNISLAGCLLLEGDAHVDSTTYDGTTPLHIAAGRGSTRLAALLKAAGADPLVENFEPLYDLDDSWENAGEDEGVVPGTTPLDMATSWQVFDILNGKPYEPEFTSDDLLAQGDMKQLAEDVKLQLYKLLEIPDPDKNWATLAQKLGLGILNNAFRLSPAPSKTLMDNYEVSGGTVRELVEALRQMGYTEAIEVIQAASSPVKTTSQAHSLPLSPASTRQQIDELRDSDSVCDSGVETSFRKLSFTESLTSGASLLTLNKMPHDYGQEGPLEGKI

O=C(NC(=O)c1cc(F)c(F)cc1Cl)Nc1cc(F)ccc1N1CCC(C(=O)O)CC1
inactive: [1] | [2] | [3] | [4] | [5] | [6] | [7] | [8] | [9] | MYC, MYC (gene 4609) | [10] | [12] | [13] | [14] | [15] | [16]
active: [11] 25 µM

Cc1cccc([N+](=O)[O-])c1
inactive: [1] | [2] | [3] | [4] | [5] | [6] | [7] | [8] | [9] | MYC, MYC (gene 4609) | [10] | [11] | [17] | [12] | [13] | [14] | [15] | [16]

CCCCCCCCCc1ccc(O)cc1
active: [15] 63.2 µM
inactive: [1] | [2] | [3] | [4] | [5] | [6] | [7] | [8] | [9] | MYC, MYC (gene 4609) | [11] | [17] | [12] | [13] | [14] | [16]

CC(C)(c1ccccc1)c1ccc(O)cc1
active: [6] 83.6 µM | [11] 84.7 µM | [14] 50 µM
inactive: [1] | [2] | [3] | [4] | [5] | [7] | [8] | [9] | MYC, MYC (gene 4609) | [10] | [17] | [12] | [13] | [15] | [16]

C[C@]12CCC(=O)C=C1CC[C@@H]1[C@@H]2CC[C@]2(C)C(=O)CC[C@@H]12
active: [2] 9.92 µM | [10] 8.39 µM | [11] 6.54 µM
inactive: [1] | [3] | [4] | [5] | [7] | [8] | [9] | MYC, MYC (gene 4609) | [12] | [13] | [14] | [15] | [16]

Cc1ccc(O)c(C)c1
inactive: [1] | [2] | [3] | [4] | [5] | [6] | [7] | [8] | [9] | MYC, MYC (gene 4609) | [11] | [17] | [12] | [13] | [14] | [15] | [16]

Clc1ccc(C(Cl)(Cl)Cl)cc1
inactive: [1] | [2] | [3] | [4] | [5] | [6] | [7] | [8] | [9] | MYC, MYC (gene 4609) | [10] | [11] | [12] | [13] | [14] | [15] | [16]
